Among all 1,400 compounds or so, about 140 (10%) were called active.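 How the source made its calls: active means Half-maximal inhibitory dose from the fit at or below ten times the top valid tested dose; inconclusive means Invalid fit, or flat curve showing 30 to 70% inhibition; inactive means the rest.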 Only a sample is shown. Measured potencies and affinities stand elsewhere.
Target: Lysine-specific demethylase 4C (Homo sapiens) (UniProt Q9H3R0)
Test: inhibition of JMJD2C H3K9me3 demethylation – biochemical, DELFIA europium, cherry-picked samples, dose response (AID 488835);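 further: signal is the H3K9me2 demethylation product detected by a dimethyl-specific antibody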
Conditions: GST-JMJD2C(1-420); series mostly up to 6 µM; activity change, negative = inhibition: at the top concentration

Lysine-specific demethylase 4C (Homo sapiens), sequence (Q9H3R0 1-420 limits assumed): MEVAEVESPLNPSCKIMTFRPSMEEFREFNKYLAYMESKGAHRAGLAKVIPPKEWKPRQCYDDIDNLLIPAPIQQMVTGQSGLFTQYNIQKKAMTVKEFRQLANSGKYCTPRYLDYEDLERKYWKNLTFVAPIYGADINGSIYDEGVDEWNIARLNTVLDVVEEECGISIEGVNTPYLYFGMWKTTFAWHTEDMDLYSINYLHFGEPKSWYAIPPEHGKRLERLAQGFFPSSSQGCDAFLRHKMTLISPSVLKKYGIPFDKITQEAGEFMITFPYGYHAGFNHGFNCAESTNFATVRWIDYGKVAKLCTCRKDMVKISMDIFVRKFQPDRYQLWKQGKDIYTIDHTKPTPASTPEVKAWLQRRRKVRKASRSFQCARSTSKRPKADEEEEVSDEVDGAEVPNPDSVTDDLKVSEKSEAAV

Activity change, negative = inhibition, inactive:
CC1CCCCC12NC(=O)N(CC(=O)NCCc1ccccn1)C2=O (stereo not given) 2.94%
COc1ccc(NC(=O)Nc2c[nH]c(=O)[nH]c2=O)cc1OC -17.8%
COc1ccc(C(=O)OCCc2sc[n+](CC(=O)c3ccccc3)c2C)cc1 3.83%
CCOC(=O)N1CCC(c2nc3ccccc3[nH]2)CC1 4.41%
O=C(c1cccc(C(F)(F)F)c1)N1CCCC1 2.21%
O=C(O)c1ccc(/C=N/Nc2cccc(C(F)(F)F)c2)cc1 1.51%
Cn1c2ccccc2c(=O)c2ccc(NCCc3cccs3)cc21 -2.85%
COc1cccc(C(C[N+](=O)[O-])c2c(C)[nH]n(-c3ccccc3)c2=O)c1 (stereo not given) -3.47%
CCCc1nn(C)c(C(=O)Nc2ccc(C)c(C)c2)c1Cl -4.42%
O=C(Nc1nc2ccccc2n1CCN1CCCC1)C1CCCCC1 1.08%
Cc1ccc(/C=N\NC(=O)c2cc([N+](=O)[O-])cc([N+](=O)[O-])c2)o1 5.01%
O=C(N/N=C/c1cc([N+](=O)[O-])cc([N+](=O)[O-])c1O)/C(=C\c1cccs1)NC(=O)c1ccccc1 10.2%
CC(C)c1ccc(NC2CCCN(C(=O)CCN3CCCCC3=O)C2)cc1 (stereo not given) 16.1%
c1ccc(-c2csc(-n3cccn3)n2)cc1 -6.44%
CCOC(=O)c1sc(=S)n(-c2ccc(Cl)cc2)c1SC -5.62%
O=C(Oc1ccc(N2C(=O)CCC2=O)cc1)c1ccccc1 -2.3%
O=C(Nc1nnc(-c2cc(Cl)ccc2Cl)o1)c1ccco1 1.16%
COc1ccc(OC)c(C2=NOC(C(=O)NCCN3CCOCC3)C2)c1 (stereo not given) 0.98%
CCOC(=O)[C@H]1[C@H]2COc3ccc(OC)cc3[C@@H]2N2C(=O)c3cc(C)ccc3NC(=O)[C@@]12C 3.57%
Cc1cc2ccccn2c1C(=O)c1ccncc1 2.06%
O=C1CC(CSc2ccc(Cl)cc2)=NN1 -3.58%
CCN(Cc1cc2cc(OC)ccc2[nH]c1=O)C(=O)c1ccncc1 2.46%
Cc1ccccc1NC(=S)c1nc2ccccc2[nH]1 4.49%
Cc1cccc(C2=N/C(=C\c3cccnc3)C(=O)O2)c1 0.125%
O=[N+]([O-])c1ccc(/C=[N+](\[O-])[C@@H]2CCCC[C@@H]2/[N+]([O-])=C/c2ccc([N+](=O)[O-])o2)o1 2.35%
Cc1cccc(N2C(=O)C3C4C=CC(C4)C3C2=O)c1 (stereo not given) 9.08%
Cc1cccc(NC(=O)/C(=C\c2ccc([N+](=O)[O-])o2)NC(=O)c2ccc(Cl)cc2)c1 -5.59%
COc1cccc(C2c3[nH]c4ccccc4c3CCN2CCCn2cccn2)c1 (stereo not given) -2.21%
N#CCCCCN1c2cccc3cccc(c23)S1(=O)=O 2.59%
O=C(Cn1cnc2c(OCc3ccccc3)ncnc21)NCCN1CCOCC1 -2.74%
CN1CCN(c2ccc([N+](=O)[O-])cc2C(=O)N2CCOCC2)CC1 2.83%
Cc1c(C(=O)N2CCC3(CC2)CC(=O)c2ccccc2O3)cccc1[N+](=O)[O-] -4.59%
COc1ccc(OC)c(N(CC(=O)NCc2ccncc2)S(C)(=O)=O)c1 -3.48%
COc1ccc(-c2cc(C(F)(F)F)n3nc(C(=O)NCCCN4CCOCC4)cc3n2)cc1 1.92%
Cc1[nH]c2ccccc2c1-c1ccc(Cl)nn1 7.91%
COC(=O)c1sc(S(=O)(=O)NCc2ccccc2)c(C(=O)OC)c1C 0.554%
COC(=O)c1ccc(CSc2nnc(N)s2)o1 3.51%
COc1ccc(NC(=O)N(C)C[C@H]2Oc3c(NC(=O)Nc4ccccc4)cccc3C(=O)N([C@H](C)CO)C[C@@H]2C)cc1 -1.85%
COC(=O)C(Cc1ccccc1)NC(=O)COc1ccc(C(C)(C)C)cc1 (stereo not given) -0.353%
COc1cc2cnncc2cc1OC 6.48%
C/C(CC(=O)Nc1cccc(Cl)c1Cl)=N\NC(=O)c1ccccc1N -1.55%
CC(C)(O)[C@H](O)Cc1cc2ccc(=O)oc2cc1O[C@@H]1O[C@H](CO)[C@@H](O)[C@H](O)[C@H]1O -1.7% [at 1.6 µM]
CC1(C)CC[C@]2(CO)CC[C@]3(C)C(=CCC4[C@@]5(C)CC[C@H](O)[C@@](C)(CO)C5CC[C@]43C)[C@@H]2C1 (stereo not given in full) -4.71%
CCN(C[C@H]1N[C@@](C)(C(=O)OC)[C@H]2C(=O)N(C)C(=O)[C@@H]12)C(=O)Nc1ccc(OC)cc1 6.79%
COc1ccc(/C=N/NC(=O)c2cc(C)on2)c2ccccc12 -1.79%
O=C(NCC1CCCO1)c1ccc2c(=O)n(Cc3cccc(Br)c3)c(=S)[nH]c2c1 (stereo not given) 10.2%
Cc1csc(NC(=O)CSc2nnc(-c3ccncc3)n2C)n1 0.313%
CCn1c(SCC(=O)Nc2nc(C)cs2)nnc1-c1ccncc1 3.16%
CCCn1c2ccccc2c2nnc(SCC(=O)Nc3c(C)n(C)n(-c4ccccc4)c3=O)nc21 5.59%
C[C@H](CO)N1C[C@H](C)[C@@H](CN(C)S(=O)(=O)c2ccccc2)Oc2ccc(NS(=O)(=O)c3ccc(F)cc3)cc2C1=O -0.626%
O=C(COC(=O)Cc1ccccc1F)Nc1ccc(SC(F)F)cc1 -3.2%
CC(=O)N=c1sccn1CC(=O)c1ccc([N+](=O)[O-])cc1 -1.76%
COc1ccc(CNC(=O)CSc2nnnn2Cc2ccccc2)cc1 -1.94%
COc1ccccc1-c1nc(C#N)c(NCc2ccc(F)cc2)o1 -3.18%
CCNc1oc(-c2cccc3ccccc23)nc1C#N -1.71%
O=c1c2ccccc2c(C=NCCCN2CCOCC2)c(O)n1Cc1ccccc1 4.11%
CC(C)NC(=O)N(C)C[C@H]1Oc2ccc(NC(=O)C3CC3)cc2C(=O)N([C@H](C)CO)C[C@@H]1C -0.486%
COC(=O)c1sc(NC(=O)c2cc3c(s2)CCCC3)nc1C -1.23%
Cn1c(=O)[nH]c(=O)c2c1nc(SCC(=O)O)n2CCc1ccccc1 4.64%
CCc1ccc(C(=O)CSc2nc3ccccc3c(=O)[nH]2)cc1 8.14%
c1ccc(Nc2n[nH]nc2-c2ccccc2)cc1 7.58%
CCn1c(=O)c(-c2nc3ccccc3[nH]2)c(O)c2ccccc21 -0.309%
C[C@H](CO)N1C[C@H](C)[C@@H](CN(C)C(=O)Nc2ccc(C(F)(F)F)cc2)Oc2c(cccc2N(C)C)C1=O 5.89%
Cc1cc2oc(=O)cc(CSc3nnc(-c4cccs4)o3)c2cc1C(C)C -1.88%
CC(=O)N1C(c2ccccc2O)C[C@]2(C)CC(=O)NC12 (stereo not given in full) -1.35%

Source: PubChem BioAssay AID488835 (Broad Institute, 2010)
